Results from PubChem BioAssay (NCI).
About 83,000 compounds went through this panel and 20% of them were active in at least one assay; those are over-represented in the sample as a whole.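 Note: values are percent growth. 100 is the growth of untreated cells, values between 100 and 0 indicate rising inhibition; between -100 and 0 indicates cell death.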 Values without a mark were called inactive. Calls of active or inactive are those of the source. The calls were made as follows: active = growth percent below 10; inactive = the rest.

Each compound was assayed on UACC-257 melanoma (assay: NCI-60 one-dose screen, 48 h (100 = growth as untreated, 0 = no growth, -100 = all killed)). Settings: 10 µM unless noted.

SMILES	growth
O=C1/C(=C/c2ccc(Oc3ccccc3)cc2)N=C(c2ccccc2)N1CCc1cccs1	99.1%
O=C1/C(=C/c2ccc(Cl)cc2)N=C(c2ccccc2)N1CCc1cccs1	56.3%
COc1ccc(Sc2ccc3[nH]c(=O)nc(N)c3c2)cc1	92%
COc1cc(C(=O)N(C(C)C)C2CCCCC2)cc(OC)c1OC	93.7%
COc1ccc(C2OCC(C)(C)CO2)cc1OC	87.5%
O=C(NCc1ccco1)C1CCN(S(=O)(=O)c2ccc(Cl)cc2)CC1	86.5%
COc1ccc(-c2csc3c2-n2cccc2C3=O)cc1O	43.8%
COC(=O)[C@@H]1CCCN1C(=O)[C@@H]1CCCN1C(=O)[C@@H](Cc1c[nH]c2ccccc12)NC(=S)Nc1cc(C(F)(F)F)cc(C(F)(F)F)c1	72.3%
CCN1C(=O)C2(Nc3ccccc3S2)c2cc(C)ccc21 (stereo not drawn)	101%
Cc1nc(-c2ccccc2)cc2c(O)c(C(=O)N/N=C/Cc3ccccc3)[nH]c(=O)c12	94.5%
O=S(=O)(/N=C1C=C/C(=N\S(=O)(=O)c2ccccc2)c2ccccc2\1)c1ccccc1	95.1%
CCCOC(=O)c1ccc2c(c1)[N+](=O)C(C(=O)c1ccccc1)=C(C(F)(F)F)[N+]2=O	-94.2% (active)
CCCN(CCC)c1ccc(/C=C/c2ccc3cc(OCC)ccc3n2)cc1	84.3%
COc1cccc(C2CC(=O)Nc3cc4c(cc32)CCC4)c1OC (stereo not drawn)	71.7%
CC1SC(c2ccc(Cl)cc2)N(CCc2cccs2)C1=O (stereo not drawn)	-28.7% (active)
O=C(O)c1ccccc1Oc1cc(-c2ccco2)nc(OCCBr)n1	97.8%
COc1ccccc1/C=C/C(=O)/C=C/c1ccccc1O	69.7%
COc1cc(/C=C/C(=O)C(=Cc2ccc(F)c(F)c2)C(=O)/C=C/c2ccc(O)c(OC)c2)ccc1O	47.3%
CC1(C)CC(=O)C2=C(C1)Nc1cc3c(cc1C2c1ccc(F)cc1)OCO3 (stereo not drawn)	110%
Nc1nc(N)c(C=Nc2ccc(Br)cc2)c(Nc2ccc(Br)cc2)n1	83.1%

SMILES	growth
COc1cc(/C=C2\C(=O)Nc3ccccc32)cc(OC)c1O	62.6%
Brc1ccccc1Nc1ccc2nnc(-c3ccncc3)n2n1	106%
O=C(Nc1nc2ccccc2[nH]1)C(=O)Nc1nc2ccccc2[nH]1	101%
COc1ccc(C2SC(C)C(=O)N2CCc2cccs2)cc1OC (stereo not drawn)	75.7%
Oc1ccc(Cl)cc1CNc1nc2ccccc2[nH]1	-63.4% (active)
CCOC(=O)c1c(-c2cc(OC)c(OC)c(OC)c2)csc1N	104%
COc1cc(C2CC(=O)Nc3c2ccc2ccccc32)cc(Br)c1OC (stereo not drawn)	59.7%
Cc1ccc(-c2nnc(COc3ccc(-c4nnc(N)s4)cc3)o2)cc1	112%
COc1cc(/C=C2\C(=O)N(c3c(Cl)cccc3Cl)c3ccccc32)cc(OC)c1O	46.1%
COC(=O)[C@H]1CCCN1C(=O)[C@H]1CCCN1C(=O)[C@@H](Cc1c[nH]c2ccccc12)NC(=S)Nc1cc(C(F)(F)F)cc(C(F)(F)F)c1	75.4%
COc1ncnc2c1ncn2C/C(Br)=C(\Br)CCl	-40.5% (active)
COc1cc(CNCCN2C(=O)c3ccc4c5c(ccc(c35)C2=O)C(=O)N(CCNCc2cc(OC)c(OC)c(OC)c2)C4=O)cc(OC)c1OC	-70.9% (active)
O=C1CN2CCC1C/C2=C\c1ccnc2c(Cl)cccc12 (stereo not drawn)	95.2%
O=C1OCC2=C1C(c1ccc3c(c1)OCO3)CC(=O)N2c1cccc(Cl)c1 (stereo not drawn)	104%
Cc1ccc(C2SCC(=O)N2NC(=O)c2[nH]c3ccc(F)cc3c2-c2ccccc2)cc1 (stereo not drawn)	86.9%
O=C(Nc1ccccc1)Oc1cccc2cccnc12	75.6%
CCOC(=O)c1sc(NC(=O)CN2CCC(Cc3ccccc3)CC2)nc1C	127%
CN([N-]C(=O)CC(=O)[N-]N(C)C(=S)c1ccccc1)C(=S)c1ccccc1.[Cu+2]	-92.9% (active)
Clc1cccc(Cl)c1Nc1ccc2nnc(-c3ccncc3)n2n1	97.8%

Each compound was assayed on M14 melanoma in the same assay as above. Settings: 10 µM unless noted.

SMILES	growth
O=C1/C(=C/c2ccc(Oc3ccccc3)cc2)N=C(c2ccccc2)N1CCc1cccs1	58.7%
O=C1/C(=C/c2ccc(Cl)cc2)N=C(c2ccccc2)N1CCc1cccs1	42.2%
COc1ccc(Sc2ccc3[nH]c(=O)nc(N)c3c2)cc1	105%
COc1cc(C(=O)N(C(C)C)C2CCCCC2)cc(OC)c1OC	132%
COc1ccc(C2OCC(C)(C)CO2)cc1OC	113%
O=C(NCc1ccco1)C1CCN(S(=O)(=O)c2ccc(Cl)cc2)CC1	72.4%
COc1ccc(-c2csc3c2-n2cccc2C3=O)cc1O	-18.5% (active)
COC(=O)[C@@H]1CCCN1C(=O)[C@@H]1CCCN1C(=O)[C@@H](Cc1c[nH]c2ccccc12)NC(=S)Nc1cc(C(F)(F)F)cc(C(F)(F)F)c1	61.1%
CCN1C(=O)C2(Nc3ccccc3S2)c2cc(C)ccc21 (stereo not drawn)	92.6%
Cc1nc(-c2ccccc2)cc2c(O)c(C(=O)N/N=C/Cc3ccccc3)[nH]c(=O)c12	106%
O=S(=O)(/N=C1C=C/C(=N\S(=O)(=O)c2ccccc2)c2ccccc2\1)c1ccccc1	112%
CCCOC(=O)c1ccc2c(c1)[N+](=O)C(C(=O)c1ccccc1)=C(C(F)(F)F)[N+]2=O	-70.3% (active)
CCCN(CCC)c1ccc(/C=C/c2ccc3cc(OCC)ccc3n2)cc1	86.4%
COc1cccc(C2CC(=O)Nc3cc4c(cc32)CCC4)c1OC (stereo not drawn)	25.5%
CC1SC(c2ccc(Cl)cc2)N(CCc2cccs2)C1=O (stereo not drawn)	-12.8% (active)
O=C(O)c1ccccc1Oc1cc(-c2ccco2)nc(OCCBr)n1	104%
COc1ccccc1/C=C/C(=O)/C=C/c1ccccc1O	-31% (active)
COc1cc(/C=C/C(=O)C(=Cc2ccc(F)c(F)c2)C(=O)/C=C/c2ccc(O)c(OC)c2)ccc1O	2.1% (active)
CC1(C)CC(=O)C2=C(C1)Nc1cc3c(cc1C2c1ccc(F)cc1)OCO3 (stereo not drawn)	115%
Nc1nc(N)c(C=Nc2ccc(Br)cc2)c(Nc2ccc(Br)cc2)n1	97.2%

SMILES	growth
COc1cc(/C=C2\C(=O)Nc3ccccc32)cc(OC)c1O	53.6%
Brc1ccccc1Nc1ccc2nnc(-c3ccncc3)n2n1	101%
O=C(Nc1nc2ccccc2[nH]1)C(=O)Nc1nc2ccccc2[nH]1	98.8%
COc1ccc(C2SC(C)C(=O)N2CCc2cccs2)cc1OC (stereo not drawn)	121%
Oc1ccc(Cl)cc1CNc1nc2ccccc2[nH]1	-49.1% (active)
CCOC(=O)c1c(-c2cc(OC)c(OC)c(OC)c2)csc1N	89.8%
COc1cc(C2CC(=O)Nc3c2ccc2ccccc32)cc(Br)c1OC (stereo not drawn)	-15.3% (active)
Cc1ccc(-c2nnc(COc3ccc(-c4nnc(N)s4)cc3)o2)cc1	88.1%
COc1cc(/C=C2\C(=O)N(c3c(Cl)cccc3Cl)c3ccccc32)cc(OC)c1O	39.2%
COC(=O)[C@H]1CCCN1C(=O)[C@H]1CCCN1C(=O)[C@@H](Cc1c[nH]c2ccccc12)NC(=S)Nc1cc(C(F)(F)F)cc(C(F)(F)F)c1	44.4%
COc1ncnc2c1ncn2C/C(Br)=C(\Br)CCl	-24.6% (active)
COc1cc(CNCCN2C(=O)c3ccc4c5c(ccc(c35)C2=O)C(=O)N(CCNCc2cc(OC)c(OC)c(OC)c2)C4=O)cc(OC)c1OC	-96.9% (active)
O=C1CN2CCC1C/C2=C\c1ccnc2c(Cl)cccc12 (stereo not drawn)	103%
O=C1OCC2=C1C(c1ccc3c(c1)OCO3)CC(=O)N2c1cccc(Cl)c1 (stereo not drawn)	121%
Cc1ccc(C2SCC(=O)N2NC(=O)c2[nH]c3ccc(F)cc3c2-c2ccccc2)cc1 (stereo not drawn)	109%
O=C(Nc1ccccc1)Oc1cccc2cccnc12	57.6%
CCOC(=O)c1sc(NC(=O)CN2CCC(Cc3ccccc3)CC2)nc1C	101%
CN([N-]C(=O)CC(=O)[N-]N(C)C(=S)c1ccccc1)C(=S)c1ccccc1.[Cu+2]	-58.2% (active)
Clc1cccc(Cl)c1Nc1ccc2nnc(-c3ccncc3)n2n1	99.1%
